From PubChem BioAssay (NCI)
This is part of a sample that, as a whole, favours compounds with a hit. Of some 83,000 tested, about 20% had one in any assay.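 For each line, cells grew in 96-well plates with the test compound present at a single concentration for 48 hours.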 Values without a mark were called inactive. The source made the active and inactive calls. How the source made its calls: active means growth percent below 10; inactive means the rest.

Columns and labels:
Test in all cases: NCI-60 one-dose screen, 48 h (100 = growth as untreated, 0 = no growth, -100 = all killed)
Conditions in all cases: 10 µM unless noted
T-47D breast = tested on: T-47D breast
BT-549 breast = tested on: BT-549 breast
MDA-MB-435 melanoma = tested on: MDA-MB-435 melanoma
SW-620 colon = tested on: SW-620 colon
MCF7 breast = tested on: MCF7 breast
HCT-116 colon = tested on: HCT-116 colon
HCC-2998 colon = tested on: HCC-2998 colon
KM12 colon = tested on: KM12 colon

SMILES | growth (T-47D breast) | growth (BT-549 breast) | growth (MDA-MB-435 melanoma) | growth (SW-620 colon) | growth (MCF7 breast) | growth (HCT-116 colon) | growth (HCC-2998 colon) | growth (KM12 colon)
CCNC(=O)N1CCc2cc(OC)c(OCCc3ccc(OC)c(N)c3)cc2C1c1ccc(C)cc1C (stereo not given) | 65.8% | -10.9% (active) | 13.4% | 23.2% | 17.2% | 9.82% (active) | 20.6% | 12.5%
O=C1[C@H]2Cc3c([nH]c4ccccc34)[C@@H](c3c(Cl)cccc3Cl)N2C(=O)CN1C1CCN(CC2CCCCC2)CC1 | 94% | 96.5% | 101% | 65.8% | 51.9% | 35.5% | 85.3% | 92%
CN1CCN(Cc2ccc(NC(=O)c3cncc(C#Cc4cnn5cccnc45)c3)cc2C(F)(F)F)CC1 | 54.2% | 47.1% | 3.16% (active) | 0.2% (active) | – | 4.34% (active) | 12.7% | 2.87% (active)
CC(=O)O[C@@H]1C(=O)N(c2cnccn2)[C@H]1c1ccccc1[N+](=O)[O-] | 85.2% | -13.3% (active) | -38.7% (active) | 20.1% | – | -14.2% (active) | 31.5% | -2.26% (active)
O=C(CNc1nc(-c2cccc([N+](=O)[O-])c2)cs1)Nc1cccc([N+](=O)[O-])c1 | -5.2% (active) | 15.2% | -15.5% (active) | 1.81% (active) | -1.07% (active) | -8.55% (active) | -55.9% (active) | 4.12% (active)
O=C(Cn1cc(-c2ccccc2)nn1)Nc1nc(-c2ccc(Cl)cc2)cs1 | 95% | 98.1% | 95.7% | 108% | 87% | 108% | 105% | 108%
C=CCn1c(SCC(=O)Nc2ccc(C(=O)/C=C/c3ccc(Cl)cc3)cc2)nnc1-c1c[nH]c2ccccc12 | 60.5% | 111% | 83.5% | 88.3% | 9.26% (active) | -46% (active) | 97.1% | 80.4%
NC(=O)c1cccc(-n2ccc3cc(NC(=O)Nc4ccc(N5CCOCC5)c(C(F)(F)F)c4)ccc32)n1 | 1.29% (active) | -14.8% (active) | 10.5% | 4.98% (active) | 8.81% (active) | 0.168% (active) | 31.3% | -15.7% (active)
CCOC(=O)c1c(Nc2ccccc2)nn2c(-c3ccccc3)ccnc12 | 91% | 145% | 96.1% | 105% | 91.8% | 86.7% | 97.1% | 88.9%
COc1ccc(-c2nc3ccc(-c4nnc(SCC(=O)Nc5ccc(C(=O)/C=C/c6ccc(Cl)cc6)cc5)o4)cc3[nH]2)cc1 | 92.8% | 98.2% | 99.3% | 97% | 78% | 100% | 115% | 103%
Cc1ccc2sc3c(c2c1)OC(N)=C(C#N)C3c1cccc(F)c1 (stereo not given) | 35.5% | -6.44% (active) | -28.6% (active) | 15.2% | 15.2% | -24.6% (active) | 6.17% (active) | 2.9% (active)
CC(=O)C1=C(C)NC(NN)=NC1c1cccc(Cl)c1 (stereo not given) | 101% | 119% | 103% | 108% | – | 105% | 127% | 102%
COc1cc(-c2nc(SC(C)C)n(C(C)C)c(=O)c2C#N)ccc1OCc1ccccc1 | 52.6% | 93.8% | 85% | 52.4% | 75.3% | 42.9% | 87.6% | 95.1%
COc1cc2nc(Cl)nc(Nc3cccc(C4=Nc5c(N)nc(N)nc5NC(c5ccc(Cl)cc5)C4)c3)c2cc1OC (stereo not given) | 81.7% | 85.2% | 6.34% (active) | 11.2% | 13% | -44.8% (active) | 4.35% (active) | 14.1%
CNC(=O)c1cc(Oc2ccc3nc(NC(=O)c4ccc(N5CCOCC5)c(C(F)(F)F)c4)sc3c2)ccn1 | 86.1% | 94% | 88.4% | 114% | 70% | 60.2% | 96.3% | 56.7%
COc1cc2oc(-c3cccc(C(=O)N[C@@H](CC(C)C)C(=O)OC(C)(C)C)c3)cc(=O)c2c(OC)c1OC | 52.7% | 67.5% | 90% | 83.4% | 69.9% | 62.5% | 84% | 59.8%

SMILES | growth (T-47D breast) | growth (BT-549 breast) | growth (MDA-MB-435 melanoma) | growth (SW-620 colon) | growth (MCF7 breast) | growth (HCT-116 colon) | growth (HCC-2998 colon) | growth (KM12 colon)
C=CC(=O)N1CCC=C(c2cc3c(N[C@H](C)c4ccccc4)ncnc3[nH]2)C1 | 29.7% | 89.8% | 74.5% | 91.7% | 49.5% | 71.8% | 93.8% | 90.5%
O=C(NNc1nc2cc(F)cc(F)c2n2cccc12)c1cnccn1 | 10.3% | 24.1% | 31.3% | 21.7% | – | 12.3% | 49.9% | 28.7%
COc1ccc(-c2nc3cccc(O)c3c(=O)n2Cc2ccccc2)cc1COc1ccc(NC(C)=O)cc1 | 76.5% [3 µM] | 55.4% [3 µM] | 59.7% [3 µM] | 27.9% [3 µM] | – | 22.1% [3 µM] | 67.8% [3 µM] | 39.8% [3 µM]
O=S(=O)(NCCNc1nccc(-n2cnc3ccccc32)n1)c1ccc(Br)cc1 | 59.1% | 115% | 108% | 110% | 78.4% | 99.8% | 103% | 85.4%
CC(=O)N(C)C1CCc2c(sc(NC(=O)c3ccc(C(C)(C)C)cc3)c2C(N)=O)C1 (stereo not given) | 74% | 88.2% | 83.7% | 58.2% | – | 65.1% | 108% | 64.9%
COc1ccc(N2CCN(C3=C(Cl)C(=O)C(C)=C(C)C3=O)CC2)cc1 | 30% | 117% | 105% | 113% | 92.1% | 99.3% | 111% | 107%
COc1ccc([C@@H]2c3[nH]c4ccccc4c3C[C@H]3C(=O)N(C4CCN(CC5CCCCC5)CC4)CC(=O)N23)c(OC)c1 | 101% | 80.3% | 73.6% | 80.1% | 42.6% | 50% | 78.6% | 82.3%
CCc1cccc(NC(=O)CNc2cc(S(=O)(=O)N(C)C)cc(C)c2C)c1 | 88.8% | 97.3% | 92.4% | 97.6% | 91.7% | 91.3% | 123% | 98.9%
O=C(CSc1nnc(-c2ccc3nc(-c4ccccc4)[nH]c3c2)o1)Nc1ccc(C(=O)/C=C/c2ccccc2)cc1 | 98.6% | 96.8% | 101% | – | 87.6% | 97% | 106% | 110%
N#Cc1cnc2ccc(-c3cnc4[nH]ncc4c3)cc2c1N1CCc2cc(F)c(Cl)cc21 | -2.57% (active) | 20.1% | -10.2% (active) | 17.9% | – | 8.48% (active) | -11.8% (active) | 14%
C/C(=N\O)[C@H]1C[C@]23CC[C@]4(C)[C@H](CC[C@@H]5[C@@]6(C)CC/C(=N/O)C(C)(C)[C@@H]6CC[C@]54C)[C@H]2[C@H](C)C1(C)OC3 | 108% | 107% | 97.2% | 99.9% | – | 97.2% | 115% | 102%
O=C1/C(=C/C=C/c2ccco2)SC(=S)N1C1CCCCC1 | 68.8% | 111% | 85.3% | – | 54.3% | 99.8% | 97.3% | 96.9%
CCc1nn2c(C)cc(C)nc2c1Cc1ccc(/C=C/CN2CCN(CCOCCOCCN3CCN(C/C=C/c4ccc(Cc5c(CC)nn6c(C)cc(C)nc56)cc4)CC3)CC2)cc1 | -36.4% (active) | 79.7% | -78.3% (active) | – | -85.8% (active) | -84.1% (active) | -61.9% (active) | 35.2%
COc1ccccc1-n1cc(C#N)c(N)c1C(=O)c1ccc(C)cc1 | 82.1% | 83.9% | 5.3% (active) | 52.4% | – | 76.8% | 80.9% | 59.6%
Cc1ccc(S(=O)(=O)NCCNc2nc(Nc3ccc(N4CCN(C)CC4)cc3)nc3ccsc23)cc1 | 102% | 114% | 109% | – | 87.4% | 69.7% | 104% | 100%
